SW480 rereplic = A quantitative high throughput screen for small molecules that induce DNA re-replication in SW480 colon adenocarcinoma cells; actives 1.8% (n = 340,000); Potency, µM (top dose mostly 46.1 µM), for inactives: at the highest dose re-replication activation, actives largely listed as activators; SW480 DNA re-replication, Hoechst DNA content imaging, 48 h; note: % of control where 0% means no effect; nearly all actives have a fitted effect of over 55% in size
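Hoechst fluorescence of nuclei (405 nm excitation, 500-530 nm emission) measured by plate-scanning imager after 48 hr compound exposure at 37 C; re-replication scored as increased number of nuclei with elevated intensity.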
MCF10A rerep = A quantitative high throughput screen for small molecules that induce DNA re-replication in MCF 10a normal breast cells; Potency, µM (doses to about 46.1 µM), inactives show top-dose activity, positive = re-replication, hits mostly activators; MCF 10A DNA re-replication, Hoechst nuclear intensity, 48 h; AID 624296, 2012; actives 2.9% (n = 350,000); note: % of control where 0% means no effect; nearly all actives have a fitted effect of over 50% in size
PINK1 expr mod = A Quantitative High throughput Screen to Identify Chemical Modulators of PINK1 Expression. Potency, µM (titrated, usually from 76.6 µM), inactives show at the top dose activation (PINK1 increase), usual class: activators. actives 0.2% (n = 410,000). PINK1 immunofluorescence, high-content cytometry, 24 h; active = well fitted activation curve with a large enough effect; inconclusive = small, poorly fitted or top-dose-only effect; cell line not stated here; note: % of control where 0% means no effect; nearly all actives have a fitted effect of over 65% in size
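Fluorescence from anti-PINK1 antibody, together with nuclear and cell stains, was scanned on a laser-scanning cytometer. Before staining, stable-line cells were incubated 24 hours with compounds at 5 concentrations; primary antibody 12 h at 10 degrees C.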
KB-3-1 cytotox = qHTS assay for MDR1-selective chemotherapeutics: Primary screen using the parental adenocarcinoma cell KB-3-1; AID 1347075, 2019; actives 1.4% (n = 400,000); Potency, µM (series often up to 46.1 µM), actives largely listed as cytotoxic; KB-3-1 viability, CellTiter-Glo ATP luminescence, 72 h; note: % is set by controls: 0 for no effect and ±100 for the full control effect; nearly all actives have a fitted effect of over 60% in size
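Here the drug-naive KB-3-1 line serves as comparator for MDR sub-line selectivity; cells received compound titrations, 72 h at 37 °C, then CellTiter-Glo readout.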
KB-V1 cytotox = qHTS assay for MDR1-selective chemotherapeutics: Primary screen using the drug-selected MDR subline cells KB-V1 | actives 3.4% (n = 400,000) | Potency, µM (series often up to 46.1 µM), most hits filed as cytotoxic | KB-V1 MDR cells viability, CellTiter-Glo, 72 h; note: % is set by controls: 0 for no effect and ±100 for the full control effect; nearly all actives have a fitted effect of over 60% in size
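Drug-selected KB-V1 cells, grown in DMEM lacking phenol red with 10% FBS, receive compound titrations; after three days at 37 degrees C, surviving cell ATP is quantified by CellTiter-Glo luminescence and responses normalized and curve-fitted.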
The depositor's hits bear a star; i = inactive; ? = inconclusive; · = no result shown; [ ] = dose if it differs, or a comment. A selection: hits, their analogues and other compounds. The true share with any hit is near 6.7%. Unless noted, calls come from the whole dose curve; as a rule, active = well fitted curve in the direction sought with a large enough effect; inconclusive = small, poorly fitted or top-dose-only effect, or another doubt; inactive = no such curve, though single readings can be large; an effect the other way counts as inactive or inconclusive. Potency is the fitted concentration of half-maximal effect.

SMILES | SW480 rereplic | MCF10A rerep | PINK1 expr mod | KB-3-1 cytotox | KB-V1 cytotox
CC1CCN(c2ccc(NC(=O)c3cccnc3)cc2)CC1 | -5% | 2% | -1% | i | 18µM*
O=C(NC(c1ccccc1)c1ccccc1)C1CCCC1 | ? | -4% | 0% | i | 16µM*
Cc1nn(C2CC(O)C(O)C(CO)O2)c(=O)[nH]c1=O (centres undefined) | -4% | -6% | 1% | i | i
CCN1C(=O)CSC1=Nc1cccc(C(=O)O)c1 | -4% | -1% | 1% | i | i
CCn1nc(C(=O)OC(C(=O)c2c[nH]c3ccccc23)c2ccccc2)c2ccccc2c1=O (centres undefined) | 15% | 2% | 4%[38.3 µM] | i | 12µM*
CN(CC1CCCO1)S(=O)(=O)c1ccc(C(=O)Nc2ccccc2F)cc1 (centres undefined) | 22% | ? | 0% | i | ?
Cc1ccc(-c2nnn(CC(=O)N(CC(=O)NCCC(C)C)c3ccc(F)cc3)n2)cc1 | · | · | 2% | · | ·
Clc1ccccc1C1Nc2cccc3cccc(c23)N1 | -12% | 18% | -1% | i | i
CCS(=O)(=O)c1ncc(Cl)c(C(=O)Nc2ccc(S(=O)(=O)N3CCCC(C)C3)cc2)n1 (centres undefined) | 7.3µM* | 2.6µM* | -1% | 3.7µM* | 5.8µM*
CN(C)c1nc2ccccc2c(N)c1-c1ccccc1 | 3% | ? | -5%[38.3 µM] | i | ?
CCOc1ccc(C(=O)Nc2ccc(S(=O)(=O)N3CCCCC3c3cccnc3)cc2)cc1 (centres undefined) | · | · | 2% | ? | i
CCNc1ncc2nc(-c3cn(C)c4ccccc34)c(=O)n(-c3ccc(OC)cc3)c2n1 | · | · | 28µM* | · | ·
COc1ccc2c(CNC3CCCCCC3)c(C(=O)O)n(Cc3ccccc3F)c2c1 | · | · | -3% | i | i
CCOC(=O)c1c(-c2ccc(-c3ccccc3)cc2)csc1NC(=O)C1C2CCC(O2)C1C(=O)O (centres undefined) | -1% | 9.2µM* | -1% | i | i
Cc1ccc(/C=C2\SC(=O)N(CCC(=O)N3CCN(C)CC3)C2=O)cc1 | -1% | 13µM* | 0% | i | ?
COc1ccc(-c2cc(C)no2)cc1S(=O)(=O)N(C)c1ccc(C)cc1 | -5% | 7.3µM* | 7% | ? | 8.2µM*
CCOc1ccc(-n2c(N)c(C(=O)NCc3ccco3)c3nc4ccccc4nc32)cc1 | ? | 13µM* | 1% | i | ?
CCCOc1ccc(C(=O)Nc2ccc(C)cc2[N+](=O)[O-])cc1 | -1% | ? | 4%[38.3 µM] | i | i
CC(C)c1ccc(OCC(=O)Nc2c(C(=O)c3ccc(F)cc3)oc3ccccc23)cc1 | · | · | 3% | i | i
CCOC(=O)Nc1oc2ccccc2c(=O)c1CN1CCOCC1 | -4% | 16µM* | 3% | i | i
CN(CC(=O)Nc1cccc(F)c1)C(=O)c1cc(-c2ccccc2)nc2ccccc12 | 21% | ? | 10% | i | ?
CCOc1ccc(CN(C)C(C)C(=O)Nc2ccc([N+](=O)[O-])cc2Cl)cc1OC (centres undefined) | -6% | -11% | 1% | i | i
Cn1nnnc1Sc1ncnc2scc(-c3ccc(-c4ccccc4)cc3)c12 | ? | 8.2µM* | -1% | 15µM* | ?
CCc1ccc(OCC(=O)Nc2cc3oc4ccccc4c3cc2OC)c(Br)c1 | · | · | 3% | i | ?
NS(=O)(=O)c1ccc(N2N=C(c3ccccc3)CC2c2cccc(Cl)c2)cc1 (centres undefined) | 3.7µM* | ? | -1% | i | i
SMILES | SW480 rereplic | MCF10A rerep | PINK1 expr mod | KB-3-1 cytotox | KB-V1 cytotox
Cc1ccc(CN2C[C@H](Sc3ccccn3)C[C@H]2C(=O)Nc2ccc3sc(C)nc3c2)cc1 | · | · | 0% | · | ·
O=C(COC(=O)/C=C/c1ccc(F)cc1)NCC1CCCO1 (centres undefined) | 4% | -8% | 0% | i | ?
Cc1cnc(C)c(-c2cccc3c2OC(CNC(=O)C[C@@H]2C[C@@H](C)NC(=S)N2)C3)n1 (some centres undefined) | · | · | 0% | · | ·
CC1(C(=O)NCc2ccco2)Cc2c(-c3ccc(C(N)=O)cc3)ccnc2O1 (centres undefined) | · | · | 7% | 18µM* | i
Cc1cccc(C)c1-n1nnnc1C1(C)CCC(=O)N1CCCN1CCOCC1 (centres undefined) | · | · | 2% | i | i
Cc1ccc(C(=O)Nc2ccc(Cl)cc2C(F)(F)F)c(Cl)c1 | -1% | 10% | 1% | i | i
COc1ccc(NC(=O)c2cccc(OC(=S)N3CCOCC3)c2)cc1 | -7% | -2% | -1% | i | 16µM*
O=S(Cc1ccc(Cl)cc1)CC(O)COCc1ccc(Cl)cc1 (centres undefined) | -7% | -10% | 4%[38.3 µM] | i | 16µM*
Cc1ccc(C)c(N2CCN(C(=O)c3ccc(NS(=O)(=O)c4c(C)noc4C)cc3)CC2)c1 | 2% | ? | -1% | i | i
O=C(CN1C(=O)C(=O)N(C2CCCC2)C1=O)Nc1ccccc1OC(F)F | -11% | 1% | -1% | i | i
COc1ccc(CN2[C@@H](CC(C)=O)c3ccc(/C=C/C(C)=O)cc3S2(=O)=O)cc1 | ? | ? | -1% | ? | ?
CC(=O)c1cccc(NC(=O)c2ccc(N(Cc3ccccc3)S(C)(=O)=O)cc2)c1 | -8% | 14% | 1% | ? | 21µM*
N/C(=N\N=C\c1ccnc2ccccc12)SC1CC(=O)N(c2ccc(Br)cc2)C1=O (centres undefined) | 0% | 7.3µM* | 4% | i | i
Cc1ccc(Sc2ccc(/C=N/O)cc2[N+](=O)[O-])cc1 | ? | 21µM* | 0% | i | i
CCc1ccc(/C=N/NC(=O)c2cc(-c3ccccc3OC)nc3ccccc23)s1 | 1%[9.22 µM] | -1% | 1% | ? | i
CN(C)CCCCCCNc1nccc(N2CCN(C)CC2)n1 | · | · | 0% | ? | i
CC(C)(C)C(=O)Oc1ccc(S(=O)(=O)Nc2ccccc2C(=O)NCC(=O)O)cc1 | -3% | -2% | · | · | ·
O=C(COc1ccccc1Cl)Nc1ccc(N2CCN(C(=O)c3ccccc3)CC2)cc1 | ? | ? | 5% | ? | ?
CCCCNC(=O)C1(C)CCCCCN1Cc1cc2ccccc2o1 (centres undefined) | · | · | 6% | i | ?
CC(=O)Nc1ccc(NC(=O)C(C)OC(=O)/C(C#N)=C/c2ccc(N(C)C)cc2)cc1 (centres undefined) | -6% | 12% | -1% | i | i
CC(=O)N1c2ccc(C)cc2Sc2c1ccc1ccccc21 | ? | 21µM* | -1% | i | i
Cc1cc(F)ccc1S(=O)(=O)Nc1ccccc1C(=O)Nc1ccccc1-c1nc2ccccc2[nH]1 | ? | 3.7µM* | 45µM* | ? | 18µM*
